Shown are actives, neighbours in structure and some others; about 4.9% of the full set was active somewhere.
SKKanGAS inh – SKKanGAS growth inhibition. AID 1662. inhibition, % at 7.5 µM. actives 1.3% (n = 300,000). S. pyogenes SKKanGAS, kanamycin growth, BacTiter-Glo, 6 h;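 active means mean replicate score, as percent of positive control median, at least 50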;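 further: strain carries kanamycin resistance gene driven by streptokinase promoter and grows in 40 µg/ml kanamycin; loss of luminescence reflects streptokinase promoter inhibition or plain growth inhibition; 0% = median of DMSO wells and 100% = positive control at its reference dose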
NALP1 inh – blocks the NALP1 inflammasome reconstituted in yeast; inhibition, % at 10 µM; actives 0.61% (n = 280,000); S. cerevisiae NALP1/ASC/caspase-1 growth, X-gal OD620, 72 h; in the data active means inhibition mostly above about 24%, no sharp cut-off; inactive means mostly below about 32%
TIM10 inh – TIM10 yeast growth inhibition; actives 1.4% (n = 330,000); S. cerevisiae TIM10 strain growth, BacTiter-Glo luminescence, 24 h; AID 463195; inhibition, % at 10 µM;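 active means inhibition of 40% or more at the single tested concentration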;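 further: wild-type TIM10 isogenic control strain grown at permissive 25 °C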
NALP3 yeast inh – NALP3 inhibition in yeast. actives 0.39% (n = 330,000). inhibition, % at 10 µM. Yeast reconstituted NLRP3/ASC/caspase-1, beta-gal luminescence, 24 h;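 active means inhibition of 50% or more; inactive means inhibition below 50%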;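 further: plate controls were induced DMSO wells for no effect and uninduced yeast grown without galactose for full effect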
tim23-1 inh – inhibits growth of tim23-1 mutant yeast; S. cerevisiae tim23-1 growth, BacTiter-Glo luminescence, 24 h; inhibition, % at 20 µM; actives 1.3% (n = 330,000); AID 463212;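 active means growth inhibition of the mutant yeast at or above 50%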;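 further: temperature-sensitive mutant grown at 25 °C; plate controls were DMSO-treated mutant yeast for no effect and medium wells lacking yeast for full effect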
tim10-1 inh – growth inhibitors of tim10-1 mutant yeast. S. cerevisiae tim10-1 ts strain growth, BacTiter-Glo, 24 h. inhibition, % at 20 µM. actives 2.2% (n = 330,000);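 active means inhibition of at least 40%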;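 further: mutant grown at 25 °C; 0% = DMSO wells with yeast and 100% = wells holding no yeast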
tim10-1 conf – tim10-1 yeast growth inhibition, confirmed; inhibition, % at 20 µM; actives 56% (n = 7,400); AID 463213; S. cerevisiae tim10-1 ts strain growth, BacTiter-Glo, 24 h; shares compounds with tim10-1 inh;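 active means inhibition of yeast growth at or above a set limit in either of two repeat tests at 20 µM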;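 further: tim10-1 mutant grown at permissive 25 °C to find synthetic lethal compounds; 0% = DMSO yeast wells and 100% = medium wells without yeast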
tim10 confirm – confirmation of TIM10 yeast growth inhibitors; shares compounds with TIM10 inh; S. cerevisiae tim10 strain growth, BacTiter-Glo luminescence, 24 h; inhibition, % at 10 µM; actives 63% (n = 4,600); AID 463215;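 active means inhibition of yeast growth at or above a set limit in either of two replicates at 10 µM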;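 further: this counterscreen used the strain with wild-type TIM10; 0% = yeast with DMSO and 100% = medium wells lacking yeast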
* marks the source's active call; other numbers are inactive results; x = no result given.

SMILES	SKKanGAS inh	NALP1 inh	TIM10 inh	NALP3 yeast inh	tim23-1 inh	tim10-1 inh	tim10-1 conf	tim10 confirm
Cc1ccc(S(=O)(=O)n2ccc3cccnc32)cc1	3	0	1	44	15	8	x	x
CCc1cc2ccc(C)cc2nc1SCC(=O)N1CCN(C(=O)c2ccco2)CC1	-7	18	5	18	38	42*	13	x
COc1ccccc1Cn1c(=O)c2ccccc2n2c(Sc3ncnc4sccc34)nnc12	5	13	45*	-7	45	43*	34*	30
COc1ccccc1N(Cc1ccccc1)S(=O)(=O)c1cccc(C(=O)Nc2cc(C)ccn2)c1	9	7	11	14	22	19	x	x
Cc1ccc(OC(C)C(=O)Nc2ncc(Cl)cc2Cl)c([N+](=O)[O-])n1 (stereo not given)	x	x	-23	11	25	-43	x	x
COC(=O)c1c(C)[nH]c(C(=O)C(C)OC(=O)c2c(C)noc2C)c1C (stereo not given)	x	x	-4	5	15	8	x	x
CC(NC(=O)/C(C#N)=C/c1ccc([N+](=O)[O-])o1)c1ccccc1 (stereo not given)	57*	68*	62*	24	-71	50*	23	93*
CCCc1[nH]nc2c1C(c1ccsc1)C(C#N)=C(N)O2 (stereo not given)	1	10	46*	25	40	47*	26	16
COc1ccc(-c2cc(-c3ccccc3)c(C#N)c(SCC(=O)Nc3ncc(C)s3)n2)cc1	14	9	10	-2	21	42*	19	x
Nc1nnnn1/N=C/C(Br)=C/c1ccccc1	0	4	55*	30	37	46*	48*	53*
COc1ccc(C(=O)Nc2ccccc2C(=O)N/N=C/c2cccc3ccccc23)cc1	26	7	56*	15	47	60*	57*	37*
Cc1nn(C(C)(C)C)c(OC(=O)c2ccc(Br)o2)c1Sc1ccccc1	-3	6	41*	-2	43	41*	36*	36*
CC(=O)c1cccc(NC(=O)C2C(c3ccccc3)C2(Cl)Cl)c1 (stereo not given)	x	-18	41*	12	23	45*	21	23
CCOC(=O)C1=CNS(=O)(=O)NC1c1ccc2ccccc2c1 (stereo not given)	x	x	-4	x	28	14	x	x
O=C(NC1CCCCC1)c1ccc2c(c1)S(=O)(=O)c1ccccc1C2=O	2	x	11	10	5	4	x	x
Cc1cc(C(=O)CCl)c(C)n1-c1cccc(S(=O)(=O)N2CCOCC2)c1	8	-50	46*	-44	38	48*	30*	46*
Cc1onc(-c2ccccc2Cl)c1C(=O)O/N=C(\N)c1ccccc1	7	17	55*	13	32	49*	63*	45*
CCN1CCN(c2cc3c(nn2)Oc2ccccc2N3C)CC1	26	13	77*	12	45	44*	57*	71*
CC(C)c1ccc(NC(=S)NC2CCCCCC2)cc1	16	3	37	21	34	21	x	x
S=c1[nH]nc(C2CCCCC2)n1/N=C/c1cccs1	0	10	41*	24	38	43*	11	40*
Cc1csc(NC(=O)c2c(O)c3cccc4c3n(c2=O)CCC4)n1	x	6	x	x	x	x	x	x
Cc1ccccc1-n1ncc2c1CC(C)(C)CC2NC(=O)CN1CCCC1=O (stereo not given)	-2	14	-1	22	2	-13	x	x
COc1ccc(N2CC(C(=O)Nc3nnc(SCC(=O)NCc4ccco4)s3)CC2=O)cc1 (stereo not given)	7	-3	7	19	-4	1	x	x
CC(/C=N/n1c(C2CCCCC2)n[nH]c1=S)=C\c1ccccc1	46	3	49*	22	38	48*	19	31*
Cc1cccc(/C=C2\Sc3ccc(C(=O)NCC4CCCO4)cc3N(C)C2=O)c1 (stereo not given)	28	22	12	23	29	26	x	x
SMILES	SKKanGAS inh	NALP1 inh	TIM10 inh	NALP3 yeast inh	tim23-1 inh	tim10-1 inh	tim10-1 conf	tim10 confirm
Oc1cc(NCc2cccnc2)ccc1-c1nc2ccccc2o1	16	x	55*	34	27	47*	27	39*
Cc1nc(SC(C)C(=O)Nc2c(C)n(C)n(-c3ccccc3)c2=O)nc(C)c1C (stereo not given)	x	x	-2	1	4	7	x	x
CC(NCC(=O)NCC(=O)Nc1ccc(F)cc1)c1cccc(C(F)(F)F)c1 (stereo not given)	x	x	-2	-12	0	2	x	x
CCOC(=O)c1c(NC(=O)c2cccs2)sc2c1CCCC2	-3	12	-5	10	16	12	x	x
Cc1nn(C(C)(C)C)c(OC(=O)c2ccco2)c1Sc1ccccc1	1	-7	47*	-3	44	49*	39*	46*
COc1cc(C)c(Br)cc1S(=O)(=O)NCc1ccncc1	-10	14	-9	3	0	4	x	x
CCN(C(=O)COC(=O)/C(=C/c1ccccc1)n1nnnc1C)C1CCCCC1	-7	x	41*	20	46	42*	38*	45*
S=c1[nH]nc(COc2ccccc2)n1/N=C/c1ccc(Br)s1	25	-3	46*	35	43	47*	34*	49*
C=C1C(=O)C=C2CN(C(=O)c3ccccc3)[C@@](Cc3ccc(F)cc3)(C(=O)OC)[C@@H]12	-9	63*	48*	31	49	61*	52*	51*
CN(C)S(=O)(=O)c1ccc(N=Cc2c(C(F)(F)F)[nH][nH]c2=O)cc1	4	0	1	-9	0	8	x	x
C#CCn1c(S(=O)(=O)Cc2ccc(OC)cc2)nc(-c2ccccc2)c1-c1ccccc1	8	1	45*	-14	48	47*	41*	24
COCCCNC(=S)N/N=C/c1ccc(OC)cc1	40	-4	27	10	30	25	x	x
CC(C)/C=C/CN1CCC(Oc2ccc(C(=O)N3CCCC3)cc2)CC1	2	15	-1	5	-13	-9	x	x
Cc1ccc(NC(=O)CN2C(=O)NC3(CCCCC3)C2=O)cc1S(=O)(=O)N1CCOCC1	x	x	3	2	4	7	x	x
O=c1c2ccccc2nc(-c2ccc(Cl)cc2Cl)n1O	13	-6	-19	34	16	-4	x	x

Screens (PubChem BioAssay)
